Our source for the binding signal values is publication PMC7862700, “An all-to-all approach to the identification of sequence-specific readers for epigenetic DNA modifications on cytosine”.

Assay in all cases: DAPPL (digital affinity profiling via proximity ligation, sequencing); 10 mM Tris-HCl pH 7.5, 50 mM NaCl, 1 mM DTT, 4% glycerol, room temperature, 30 min; GST-TFs on glutathione beads, 16-mer random dsDNA library, 0.1% formaldehyde crosslink after washing; high values mean tight binding
In one experiment the target is T1, FEV (Homo sapiens, UniProt Q99581 1-238).
T1 sequence: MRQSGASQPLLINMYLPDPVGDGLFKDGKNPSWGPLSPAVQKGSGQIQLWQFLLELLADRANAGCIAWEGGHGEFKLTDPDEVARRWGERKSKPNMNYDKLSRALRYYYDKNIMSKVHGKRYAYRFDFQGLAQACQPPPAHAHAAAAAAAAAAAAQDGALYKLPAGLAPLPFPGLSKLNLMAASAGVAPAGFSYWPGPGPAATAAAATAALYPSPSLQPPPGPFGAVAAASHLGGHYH
The note with it: protein: recombinant; tags: N-terminal GST; dsDNA, one strand shown. The procedure, abridged: (§1)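 Binding signal is defined as a hexamer's read frequency for one factor over its frequency for the tag-only sample. To obtain reads, GST-fused human transcription factors were expressed in yeast, captured on glutathione beads, barcoded with DNA and pooled with that sample. Pools met 200 nmole of a 16-mer random double-stranded DNA library in Tris/NaCl/DTT/glycerol buffer for 30 min at room temperature before washing, 0.1% formaldehyde crosslinking, proximity ligation (BsaI/T4 ligase, 1 h, 37 °C), PCR and Illumina NextSeq500 sequencing.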

The target in the next experiment is ETV5 (Homo sapiens, UniProt P41161 1-510). Conditions: protein: recombinant; tags: N-terminal GST; dsDNA, one strand shown. The procedure, abridged: as §1
For the next experiment, the target named is HSF1 (Homo sapiens, UniProt Q00613 1-529). The note with it: protein: recombinant; tags: N-terminal GST; chain copies: 3; dsDNA, one strand shown. The procedure, abridged: as §1
The next experiment has as its target T2, SPIC (Homo sapiens, UniProt Q8N5J4 1-248).
T2 sequence: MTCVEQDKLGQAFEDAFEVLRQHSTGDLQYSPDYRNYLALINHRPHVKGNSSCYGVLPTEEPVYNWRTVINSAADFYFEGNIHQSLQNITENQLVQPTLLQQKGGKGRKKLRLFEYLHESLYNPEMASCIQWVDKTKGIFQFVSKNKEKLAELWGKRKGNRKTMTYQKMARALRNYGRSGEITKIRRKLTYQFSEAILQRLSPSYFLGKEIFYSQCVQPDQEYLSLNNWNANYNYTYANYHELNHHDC
Conditions: protein: recombinant; tags: N-terminal GST; dsDNA, one strand shown. The procedure, abridged: as §1

For a further experiment, the target named is ELF4 (Homo sapiens, UniProt Q99607 1-663). Conditions: protein: recombinant; tags: N-terminal GST; dsDNA, one strand shown. The procedure, abridged: as §1
In a further experiment the target is T3, ELK4 (Homo sapiens, UniProt P28324-2 1-405).
T3 sequence: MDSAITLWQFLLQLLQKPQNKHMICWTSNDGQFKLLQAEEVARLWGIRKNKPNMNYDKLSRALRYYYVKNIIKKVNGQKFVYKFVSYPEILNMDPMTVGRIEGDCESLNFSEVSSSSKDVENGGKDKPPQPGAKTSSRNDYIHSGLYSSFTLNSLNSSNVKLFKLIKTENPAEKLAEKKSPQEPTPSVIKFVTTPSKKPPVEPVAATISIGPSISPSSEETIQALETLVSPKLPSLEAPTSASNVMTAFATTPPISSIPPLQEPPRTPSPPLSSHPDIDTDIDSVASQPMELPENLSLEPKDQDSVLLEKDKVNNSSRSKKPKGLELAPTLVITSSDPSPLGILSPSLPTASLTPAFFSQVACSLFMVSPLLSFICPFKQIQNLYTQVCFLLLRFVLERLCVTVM
The note with it: protein: recombinant; tags: N-terminal GST; dsDNA, one strand shown. The procedure, abridged:
as §1

For a further experiment, the target named is T4, ETV2 (Homo sapiens, UniProt O00321 1-342).
T4 sequence: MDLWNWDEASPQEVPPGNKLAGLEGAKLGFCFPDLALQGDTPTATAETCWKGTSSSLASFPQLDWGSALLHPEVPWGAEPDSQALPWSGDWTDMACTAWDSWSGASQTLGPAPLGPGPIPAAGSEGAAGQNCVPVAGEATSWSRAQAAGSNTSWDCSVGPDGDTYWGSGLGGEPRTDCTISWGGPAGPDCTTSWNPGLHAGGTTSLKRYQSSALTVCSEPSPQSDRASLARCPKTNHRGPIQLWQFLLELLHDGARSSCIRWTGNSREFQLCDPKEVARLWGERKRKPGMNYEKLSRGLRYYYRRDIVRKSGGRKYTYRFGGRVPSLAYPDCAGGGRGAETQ
Conditions: protein: recombinant; tags: N-terminal GST; dsDNA, one strand shown. The procedure, abridged:
as §1

For the next experiment, the target named is T5, ELF3 (Homo sapiens, UniProt P78545 1-371).
T5 sequence: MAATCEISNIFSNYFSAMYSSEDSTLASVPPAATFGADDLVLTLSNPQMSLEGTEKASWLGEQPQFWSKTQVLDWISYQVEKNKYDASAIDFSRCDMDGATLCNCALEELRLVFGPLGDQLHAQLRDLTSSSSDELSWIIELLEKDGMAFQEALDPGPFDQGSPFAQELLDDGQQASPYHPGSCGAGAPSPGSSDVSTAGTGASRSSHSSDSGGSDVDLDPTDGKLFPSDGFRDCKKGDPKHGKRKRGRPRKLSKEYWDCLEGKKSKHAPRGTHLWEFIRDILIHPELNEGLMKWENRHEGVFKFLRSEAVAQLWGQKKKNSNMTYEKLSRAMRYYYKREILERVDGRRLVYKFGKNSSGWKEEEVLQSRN
Conditions: protein: recombinant; tags: N-terminal GST; dsDNA, one strand shown. The procedure, abridged:
as §1

A further experiment addresses CRX (Homo sapiens, UniProt O43186 1-299). Conditions: protein: recombinant; tags: N-terminal GST; dsDNA, one strand shown. The procedure, abridged: as §1
A further experiment deals with ETV1 (Homo sapiens, UniProt P50549 1-477). The note with it: protein: recombinant; tags: N-terminal GST; dsDNA, one strand shown. The procedure, abridged:
as §1

In the next experiment the target is T6, ERF (Homo sapiens, UniProt P50548 1-548).
T6 sequence: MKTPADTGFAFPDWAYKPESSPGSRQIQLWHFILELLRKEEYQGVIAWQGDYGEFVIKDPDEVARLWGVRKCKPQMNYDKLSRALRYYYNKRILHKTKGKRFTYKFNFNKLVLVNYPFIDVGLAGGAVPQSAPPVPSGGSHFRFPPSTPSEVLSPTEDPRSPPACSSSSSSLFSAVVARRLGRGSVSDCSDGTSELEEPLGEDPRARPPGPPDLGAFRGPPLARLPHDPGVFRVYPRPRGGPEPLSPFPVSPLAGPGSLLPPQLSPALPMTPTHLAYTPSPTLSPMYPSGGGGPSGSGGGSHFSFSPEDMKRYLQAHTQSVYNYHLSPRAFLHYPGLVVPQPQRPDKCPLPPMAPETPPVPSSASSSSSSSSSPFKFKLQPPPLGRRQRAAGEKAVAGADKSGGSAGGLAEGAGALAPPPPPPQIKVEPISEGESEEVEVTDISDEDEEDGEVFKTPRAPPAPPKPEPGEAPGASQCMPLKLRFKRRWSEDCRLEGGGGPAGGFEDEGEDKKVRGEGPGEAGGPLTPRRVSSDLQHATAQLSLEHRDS
The note with it: protein: recombinant; tags: N-terminal GST; dsDNA, one strand shown. The procedure, abridged: as §1

The next experiment deals with T7, ETV3L (Homo sapiens, UniProt Q6ZN32 1-361).
T7 sequence: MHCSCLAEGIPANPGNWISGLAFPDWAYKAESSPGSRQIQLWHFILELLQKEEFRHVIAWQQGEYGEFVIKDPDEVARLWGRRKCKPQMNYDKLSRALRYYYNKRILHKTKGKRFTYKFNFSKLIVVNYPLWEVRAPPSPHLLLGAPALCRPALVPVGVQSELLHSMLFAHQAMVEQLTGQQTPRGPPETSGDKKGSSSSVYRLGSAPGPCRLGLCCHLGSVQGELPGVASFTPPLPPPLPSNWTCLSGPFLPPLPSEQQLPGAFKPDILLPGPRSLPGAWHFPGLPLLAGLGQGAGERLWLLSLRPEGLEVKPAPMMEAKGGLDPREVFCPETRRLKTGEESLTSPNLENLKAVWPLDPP
The note with it: protein: recombinant; tags: N-terminal GST; dsDNA, one strand shown. The procedure, abridged: as §1

Another experiment has as its target T8, ETS2 (Homo sapiens, UniProt P15036 1-469).
T8 sequence: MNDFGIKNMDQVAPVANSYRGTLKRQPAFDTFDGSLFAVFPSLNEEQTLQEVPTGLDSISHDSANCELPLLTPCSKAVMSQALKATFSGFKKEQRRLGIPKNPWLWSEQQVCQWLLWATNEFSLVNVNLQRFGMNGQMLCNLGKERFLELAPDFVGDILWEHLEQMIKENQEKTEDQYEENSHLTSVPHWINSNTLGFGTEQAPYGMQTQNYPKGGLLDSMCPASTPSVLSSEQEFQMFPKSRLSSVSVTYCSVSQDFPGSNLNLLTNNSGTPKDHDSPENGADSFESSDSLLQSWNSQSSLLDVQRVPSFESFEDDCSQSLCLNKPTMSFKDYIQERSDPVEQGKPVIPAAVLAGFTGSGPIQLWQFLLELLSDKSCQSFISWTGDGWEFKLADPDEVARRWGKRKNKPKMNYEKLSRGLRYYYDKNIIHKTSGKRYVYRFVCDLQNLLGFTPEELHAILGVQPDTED
The note with it: protein: recombinant; tags: N-terminal GST; dsDNA, one strand shown. The procedure, abridged:
as §1

The target in a further experiment is T9, SPDEF (Homo sapiens, UniProt O95238 1-335).
T9 sequence: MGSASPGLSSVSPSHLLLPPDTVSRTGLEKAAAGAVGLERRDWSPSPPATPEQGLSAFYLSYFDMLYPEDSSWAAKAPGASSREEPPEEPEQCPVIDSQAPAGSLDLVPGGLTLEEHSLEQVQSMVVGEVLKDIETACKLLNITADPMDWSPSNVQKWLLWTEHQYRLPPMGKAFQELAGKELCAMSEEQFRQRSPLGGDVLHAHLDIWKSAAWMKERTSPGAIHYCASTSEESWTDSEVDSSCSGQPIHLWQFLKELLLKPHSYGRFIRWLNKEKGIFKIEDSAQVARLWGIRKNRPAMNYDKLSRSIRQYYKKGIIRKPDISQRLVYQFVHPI
The note with it: protein: recombinant; tags: N-terminal GST; dsDNA, one strand shown. The procedure, abridged:
as §1

For another experiment, the target named is T10, ETV7 (Homo sapiens, UniProt Q9Y603 1-341).
T10 sequence: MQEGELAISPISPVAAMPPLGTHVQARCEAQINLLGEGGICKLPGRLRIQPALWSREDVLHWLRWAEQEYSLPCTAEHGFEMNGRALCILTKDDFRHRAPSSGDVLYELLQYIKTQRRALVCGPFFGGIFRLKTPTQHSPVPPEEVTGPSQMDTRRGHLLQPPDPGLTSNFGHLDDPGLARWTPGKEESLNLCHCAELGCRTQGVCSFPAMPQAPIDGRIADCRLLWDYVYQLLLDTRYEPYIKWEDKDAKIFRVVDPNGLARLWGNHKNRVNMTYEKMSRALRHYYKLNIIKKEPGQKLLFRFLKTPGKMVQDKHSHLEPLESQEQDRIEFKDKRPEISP
The note with it: protein: recombinant; tags: N-terminal GST; dsDNA, one strand shown. The procedure, abridged: as §1

The target of another experiment is T11, ELF5 (Homo sapiens, UniProt Q9UKW6-2 1-255).
T11 sequence: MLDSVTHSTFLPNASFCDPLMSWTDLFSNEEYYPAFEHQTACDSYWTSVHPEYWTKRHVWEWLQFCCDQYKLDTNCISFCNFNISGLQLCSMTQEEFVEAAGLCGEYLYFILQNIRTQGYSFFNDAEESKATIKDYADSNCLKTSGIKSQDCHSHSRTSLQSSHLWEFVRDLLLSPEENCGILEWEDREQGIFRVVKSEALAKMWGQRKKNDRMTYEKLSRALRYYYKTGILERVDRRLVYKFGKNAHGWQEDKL
The note with it: protein: recombinant; tags: N-terminal GST; dsDNA, one strand shown. The procedure, abridged:
as §1

The next experiment addresses T12, ETV3 (Homo sapiens, UniProt P41162-2 1-143).
T12 sequence: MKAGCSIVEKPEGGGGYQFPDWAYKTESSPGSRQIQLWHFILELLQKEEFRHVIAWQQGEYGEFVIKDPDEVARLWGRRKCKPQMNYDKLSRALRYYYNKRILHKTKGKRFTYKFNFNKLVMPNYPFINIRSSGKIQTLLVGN
Conditions: protein: recombinant; tags: N-terminal GST; dsDNA, one strand shown. The procedure, abridged:
as §1

For the next experiment, the target named is ETV6 (Homo sapiens, UniProt P41212 1-452). Conditions: protein: recombinant; tags: N-terminal GST; dsDNA, one strand shown. The procedure, abridged: as §1
Chain of ETV6 (P41212 whole entry): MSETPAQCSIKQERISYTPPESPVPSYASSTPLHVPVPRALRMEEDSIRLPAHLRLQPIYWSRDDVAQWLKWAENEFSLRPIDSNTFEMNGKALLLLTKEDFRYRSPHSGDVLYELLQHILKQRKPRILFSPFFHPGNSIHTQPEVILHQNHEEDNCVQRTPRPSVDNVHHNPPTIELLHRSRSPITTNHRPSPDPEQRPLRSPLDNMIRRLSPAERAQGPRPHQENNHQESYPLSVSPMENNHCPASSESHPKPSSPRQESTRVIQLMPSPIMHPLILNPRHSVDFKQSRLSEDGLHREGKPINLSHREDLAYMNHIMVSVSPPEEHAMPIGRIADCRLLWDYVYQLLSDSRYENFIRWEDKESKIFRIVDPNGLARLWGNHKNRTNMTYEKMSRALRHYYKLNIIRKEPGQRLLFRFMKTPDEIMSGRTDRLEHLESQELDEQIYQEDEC

Chain of ETV5 (P41161 whole entry): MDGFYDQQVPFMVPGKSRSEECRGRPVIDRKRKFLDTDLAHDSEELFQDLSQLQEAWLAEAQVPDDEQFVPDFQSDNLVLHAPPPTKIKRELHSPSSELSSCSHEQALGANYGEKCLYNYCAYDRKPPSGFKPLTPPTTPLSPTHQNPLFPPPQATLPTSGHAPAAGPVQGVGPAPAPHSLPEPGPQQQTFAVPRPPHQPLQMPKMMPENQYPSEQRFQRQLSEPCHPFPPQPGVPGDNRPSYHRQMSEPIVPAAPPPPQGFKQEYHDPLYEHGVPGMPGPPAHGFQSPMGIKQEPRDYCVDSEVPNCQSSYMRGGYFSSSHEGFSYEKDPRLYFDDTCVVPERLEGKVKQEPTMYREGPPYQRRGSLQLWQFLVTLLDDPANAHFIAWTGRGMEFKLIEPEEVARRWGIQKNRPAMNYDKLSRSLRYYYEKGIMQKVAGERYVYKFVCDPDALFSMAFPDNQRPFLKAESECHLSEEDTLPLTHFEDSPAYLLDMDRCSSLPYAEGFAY
Chain of ETV1 (P50549 whole entry): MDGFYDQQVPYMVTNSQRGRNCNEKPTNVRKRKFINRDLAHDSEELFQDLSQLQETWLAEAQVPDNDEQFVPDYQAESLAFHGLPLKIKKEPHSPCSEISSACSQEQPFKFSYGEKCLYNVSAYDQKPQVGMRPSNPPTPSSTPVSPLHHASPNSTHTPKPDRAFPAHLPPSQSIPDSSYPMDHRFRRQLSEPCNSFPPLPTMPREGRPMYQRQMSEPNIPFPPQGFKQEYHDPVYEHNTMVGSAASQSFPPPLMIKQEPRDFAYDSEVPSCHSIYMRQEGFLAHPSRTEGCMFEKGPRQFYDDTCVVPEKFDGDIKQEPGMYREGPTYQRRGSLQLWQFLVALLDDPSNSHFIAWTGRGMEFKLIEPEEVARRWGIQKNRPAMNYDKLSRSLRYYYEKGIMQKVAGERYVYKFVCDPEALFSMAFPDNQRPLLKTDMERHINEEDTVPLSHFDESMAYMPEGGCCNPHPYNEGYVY
Chain of HSF1 (Q00613 whole entry): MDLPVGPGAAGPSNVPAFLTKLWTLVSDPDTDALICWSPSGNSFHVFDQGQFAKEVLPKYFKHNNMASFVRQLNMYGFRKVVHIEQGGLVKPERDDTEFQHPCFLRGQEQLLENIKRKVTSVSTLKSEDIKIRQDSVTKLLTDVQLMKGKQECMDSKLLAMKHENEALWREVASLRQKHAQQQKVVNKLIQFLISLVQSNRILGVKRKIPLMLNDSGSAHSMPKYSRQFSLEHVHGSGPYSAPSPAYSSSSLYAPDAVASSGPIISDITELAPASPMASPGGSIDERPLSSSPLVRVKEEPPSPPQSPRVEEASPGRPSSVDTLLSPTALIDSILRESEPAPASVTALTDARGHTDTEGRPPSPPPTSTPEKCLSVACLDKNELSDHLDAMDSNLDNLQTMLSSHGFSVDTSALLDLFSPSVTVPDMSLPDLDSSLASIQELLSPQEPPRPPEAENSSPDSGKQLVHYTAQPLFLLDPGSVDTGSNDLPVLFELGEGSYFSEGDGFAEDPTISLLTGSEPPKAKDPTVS
Chain of CRX (O43186 whole entry): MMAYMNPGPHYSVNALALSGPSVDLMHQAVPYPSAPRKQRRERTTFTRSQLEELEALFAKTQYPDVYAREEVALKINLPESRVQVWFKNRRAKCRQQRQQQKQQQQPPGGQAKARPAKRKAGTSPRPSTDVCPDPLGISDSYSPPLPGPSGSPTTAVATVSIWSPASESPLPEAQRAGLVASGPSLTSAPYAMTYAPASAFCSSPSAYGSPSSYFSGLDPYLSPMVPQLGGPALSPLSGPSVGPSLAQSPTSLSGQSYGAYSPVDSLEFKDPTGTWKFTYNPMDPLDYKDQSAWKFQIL
Chain of ELF4 (Q99607 whole entry): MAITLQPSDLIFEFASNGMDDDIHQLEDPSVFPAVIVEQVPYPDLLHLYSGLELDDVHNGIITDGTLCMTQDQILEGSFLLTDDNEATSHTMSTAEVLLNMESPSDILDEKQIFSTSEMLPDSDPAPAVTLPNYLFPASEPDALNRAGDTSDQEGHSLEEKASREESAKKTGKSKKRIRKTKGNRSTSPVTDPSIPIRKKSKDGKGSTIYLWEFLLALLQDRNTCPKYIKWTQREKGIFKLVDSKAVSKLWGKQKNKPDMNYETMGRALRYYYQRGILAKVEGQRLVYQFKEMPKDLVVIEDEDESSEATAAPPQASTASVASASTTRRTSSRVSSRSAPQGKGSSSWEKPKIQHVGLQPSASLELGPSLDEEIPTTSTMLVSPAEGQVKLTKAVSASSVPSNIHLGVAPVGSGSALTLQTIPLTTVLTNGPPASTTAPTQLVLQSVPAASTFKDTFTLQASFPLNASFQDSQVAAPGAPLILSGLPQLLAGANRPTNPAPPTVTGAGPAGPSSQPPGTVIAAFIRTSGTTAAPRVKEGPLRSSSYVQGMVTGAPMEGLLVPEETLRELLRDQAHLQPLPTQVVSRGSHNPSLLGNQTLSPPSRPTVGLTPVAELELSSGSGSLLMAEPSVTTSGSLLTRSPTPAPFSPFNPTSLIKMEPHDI

As to AAGTAT, the binding signal is 1.34 fold enrichment (6-mer frequency, TF over GST control) with FEV; 1.38 fold enrichment (6-mer frequency, TF over GST control) with ETV5; 1.38 fold enrichment (6-mer frequency, TF over GST control) in the experiment with HSF1; 1.49 fold enrichment (6-mer frequency, TF over GST control) with SPIC; 1.4 fold enrichment (6-mer frequency, TF over GST control) in the experiment with ELF4; 1.31 fold enrichment (6-mer frequency, TF over GST control) with ELK4. In addition, the binding signal is 1.42 fold enrichment (6-mer frequency, TF over GST control) with ETV2; 1.35 fold enrichment (6-mer frequency, TF over GST control) with ELF3; 1.57 fold enrichment (6-mer frequency, TF over GST control) with CRX; 1.44 fold enrichment (6-mer frequency, TF over GST control) in the experiment with ETV1; 1.38 fold enrichment (6-mer frequency, TF over GST control) with ERF; 1.47 fold enrichment (6-mer frequency, TF over GST control) with ETV3L. The binding signal was 1.46 fold enrichment (6-mer frequency, TF over GST control) with ETS2; 1.31 fold enrichment (6-mer frequency, TF over GST control) with SPDEF; 1.5 fold enrichment (6-mer frequency, TF over GST control) with ETV7; 1.56 fold enrichment (6-mer frequency, TF over GST control) in the experiment with ELF5; 1.46 fold enrichment (6-mer frequency, TF over GST control) with ETV3; 1.58 fold enrichment (6-mer frequency, TF over GST control) in the experiment with ETV6.
